Measured values reported in PubChem BioAssay (NCI).
About 83,000 compounds went through this panel and 20% of them were active in at least one assay; those are over-represented in the sample as a whole.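 The test compound was applied at a single concentration to cells in 96-well plates for 48 hours, and percent growth was recorded.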 Values without a mark were called inactive. Activity calls are given as the source filed them. The calls were made as follows: active = growth percent below 10; inactive = the rest.

Key:
Assay in all cases: NCI-60 one-dose screen, 48 h (100 = growth as untreated, 0 = no growth, -100 = all killed)
SK-MEL-2 melanoma = conditions: 10 µM unless noted
EKVX NSCLC = conditions: 10 µM unless noted
SN12C renal = conditions: 10 µM unless noted
UO-31 renal = conditions: 10 µM unless noted
TK-10 renal = conditions: 10 µM unless noted
ACHN renal = conditions: 10 µM unless noted
CAKI-1 renal = conditions: 10 µM unless noted
A498 renal = conditions: 10 µM unless noted
CCRF-CEM leukemia = conditions: 10 µM unless noted
MOLT-4 leukemia = conditions: 10 µM unless noted
SR leukemia = conditions: 10 µM unless noted
RPMI-8226 leukemia = conditions: 10 µM unless noted
OVCAR-8 ovarian = conditions: 10 µM unless noted
OVCAR-5 ovarian = conditions: 10 µM unless noted
OVCAR-4 ovarian = conditions: 10 µM
SK-OV-3 ovarian = conditions: 10 µM unless noted
IGROV1 ovarian = conditions: 10 µM unless noted
OVCAR-3 ovarian = conditions: 10 µM unless noted
NCI/ADR-RES ovarian = conditions: 10 µM unless noted
HS 578T breast = conditions: 10 µM unless noted

| Compound | growth (SK-MEL-2 melanoma) | growth (EKVX NSCLC) [%] | growth (SN12C renal) [%] | growth (UO-31 renal) | growth (TK-10 renal) [%] | growth (ACHN renal) [%] | growth (CAKI-1 renal) [%] | growth (A498 renal) [%] | growth (CCRF-CEM leukemia) [%] | growth (MOLT-4 leukemia) | growth (SR leukemia) | growth (RPMI-8226 leukemia) | growth (OVCAR-8 ovarian) | growth (OVCAR-5 ovarian) [%] | growth (OVCAR-4 ovarian) [%] | growth (SK-OV-3 ovarian) [%] | growth (IGROV1 ovarian) [%] | growth (OVCAR-3 ovarian) [%] | growth (NCI/ADR-RES ovarian) [%] | growth (HS 578T breast) |
| --- | --- | --- | --- | --- | --- | --- | --- | --- | --- | --- | --- | --- | --- | --- | --- | --- | --- | --- | --- | --- |
| COCCCNc1nc(NC(=O)c2cc(OC)cc(OC)c2)cc(-c2cccnc2)n1 | 78.8% | 105 | 95.3 | 56.7% | 86.7 | 98.2 | 99.4 | 67.7 | 91.7 | 83.5% | 80.6% | 69.3% | 79.3% | 95.7 | 108 | 105 | 102 | 113 | 83.5 |  |
| O=C(Nc1cccc(C2=NCCN2)c1)c1cccc(C(=O)Nc2cccc(C3=NCCN3)c2)c1 | 103% | 88.6 | 95.7 | 84.5% | 89.3 | 101 | 92.6 | 111 | 104 | 100% | 92.3% | 94.3% | 101% | 95.7 | 94.7 | 104 | 99.1 |  | 98.8 | 98.4% |
| Cc1cc(SC#N)ncn1 | 66.9% | 101 | 94.9 | 96.2% | 101 | 98.4 | 98.9 | 102 | 88 | 109% | 109% | 101% | 96.2% | 115 | 103 | 105 |  | 100 | 103 | 105% |
| CCCCCCCCCCCCCCCCCCNC(=S)N/N=C/c1ccc(OC)c(OC)c1 | 111% | 92.9 | 93.4 | 77.1% | 104 | 102 | 93.9 | 82.4 | 91.7 | 100% | 81.2% | 89.7% | 101% | 93.8 | 98.5 | 98.5 | 94.2 |  | 97.3 | 100% |
| COc1ccc(C(=O)/C=C/c2ccccn2)c(O)c1 | 89.6% | 94.2 | 77.8 | 53.1% | 92.4 | 45 | 61.3 | 91.3 | 10.4 | 74.2% | -1.93% (active) | 6.35% (active) | 92.6% | 96.3 | 92.1 | 98.6 | 46.8 |  | 94 | 87.5% |
| Cc1ccc(S(=O)(=O)N/N=C2\CC3CCC2(C)C3(C)C)cc1 (centres undefined) | 76.8% | 105 | 93.5 | 86.4% | 137 | 102 | 78.5 | 105 | 112 | 111% | 105% | 97.4% | 88.8% | 83.4 | 104 | 114 |  | 103 | 213 | 120% |
| COc1ccc(OC)c([N+](=O)[O-])c1C(=O)CNC(C)=O | 109% | 97.5 | 100 | 84.7% | 105 | 100 | 96.4 | 94.1 | 110 | 101% | 118% | 93.4% | 99.5% | 99.9 | 103 | 105 | 106 |  | 94.9 | -2.16% (active) |
| Nc1cc(N)c(N=Nc2ccc(S(=O)(=O)O)cc2)cc1N=Nc1ccc(-c2ccc(N=Nc3ccc(O)c(C(=O)O)c3)cc2)cc1 | 103% | 97.1 | 102 | 79.8% | 142 | 99.8 | 90 | 108 | 98 | 102% | 110% | 99.2% | 100% | 108 | 103 | 100 | 104 |  | 98.9 | 105% |
| COc1ccc(C(=O)c2nccc3cc(OC)c(OC)cc23)cc1OC | 108% | 90.1 | 72.1 | 82.8% | 132 | 91.7 | 75.8 | 64.6 | 132 | 103% | 102% | 133% | 94.3% | 86.5 | 108 | 108 |  | 87.2 | 83.9 | 98% |
| CCCCCCNC(=O)Nc1ncnc2c1ncn2-c1ccccc1 | 91.3% | 92.2 | 97.3 | 58.4% | 94 | 90.7 | 85.8 | 83.1 | 103 | 102% | 99.5% | 91.4% | 91.3% | 88.9 | 85.3 | 87.5 |  | 111 | 91.1 | 97.6% |
| O=C(Nc1ccc(F)cc1)c1ccccc1 | 106% | 101 | 102 | 94.3% | 95.7 | 101 | 91.6 | 92.4 | 100 | 97.8% | 88.8% | 102% | 105% | 105 | 100 | 112 | 110 |  | 98.9 | 107% |
| CC(C)OC(=O)Nc1cc(F)ccc1F | 112% | 98.8 | 99.5 | 89.7% | 97.7 | 100 | 96.5 | 96.9 | 103 | 101% | 96.1% | 103% | 100% | 93.8 | 106 | 101 | 93.7 |  | 102 | 110% |
| CCN(CC)CCCCCCNc1cccc2cc(Br)cnc12 | 21.7% | 93.1 | 104 | 61% | 58.7 | 104 | 62.3 | 86.3 | 57 | 9.09% (active) | 28.4% | 68% | 80.2% | 117 | 87.5 | 111 | 60 | 84.2 | 79.9 |  |
| COCc1nc2ccccc2[nH]1 | 102% | 93.9 | 104 | 87.3% | 97.3 | 99.9 | 93.4 | 104 | 105 | 93% | 101% | 108% | 102% | 99.8 | 106 | 101 | 101 |  | 98.9 | 101% |
| CCOC(=O)C(c1ccccc1)N1C(=O)c2ccccc2C1=O (centres undefined) | 104% | 91.4 | 104 | 91.4% | 106 | 102 | 86.4 | 89.3 | 102 | 101% | 115% | 98% | 99.7% | 99.7 | 97.7 | 95.4 | 96.5 |  | 99.3 | 92.3% |
| Cc1cc(NN=C(c2ccc(O)cc2)c2ccc(O)cc2)c([N+](=O)[O-])cc1[N+](=O)[O-] | 0.57% (active) | 14.9 | 74.2 | 6.74% (active) | 51.4 | 43.7 | 65.1 | 85.9 | 119 | 108% | 84.9% | 123% | 0.819% (active) | 90.1 | 52.6 | 73.5 |  | 63.3 | 26.3 | 71.3% |
